Measurements: the supplement of paper PMC11732987, “Enantioselective OTUD7B fragment discovery through chemoproteomics screening and high-throughput optimisation” (Communications Chemistry, 2025)

Experiments:
Assay in all cases: log2 ratio of Biotin-Ahx-Ub-VS probe labelling (fragment/DMSO); higher = less target engagement (more negative = stronger competition), active = hit call of the paper (q ≤ 0.05, log2 ratio ≤ -1)
Details in all cases: compound concentration: 200 uM; treatment time: 3 h
[1] = biological target: USP9X (UniProt Q93008)
In short: (§1)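 Labelled DUBs from HEK293T lysate were NeutrAvidin-enriched, digested with LysC and trypsin, and run by diaPASEF LC-MS/MS. Before that, each 495 µg sample in Tris/CHAPS/IGEPAL buffer with protease inhibitors was treated in triplicate with fragment at 200 µM or vehicle for 3 h, then with Biotin-Ahx-Ub-VS at 0.5 µM final for 1 h. Values are average log2 ratios of fragment over vehicle by unpaired t-test, based on global-median-normalised Spectronaut label-free quantities from proteins with ≥2 unique peptides.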

[2] = biological target: UniProt O00487
In short: as §1

[3] = biological target: UniProt O00507
In short: as §1

[4] = biological target: UniProt P51784
In short: as §1

[5] = biological target: T1, UniProt Q5T2D3
T1 sequence (whole entry): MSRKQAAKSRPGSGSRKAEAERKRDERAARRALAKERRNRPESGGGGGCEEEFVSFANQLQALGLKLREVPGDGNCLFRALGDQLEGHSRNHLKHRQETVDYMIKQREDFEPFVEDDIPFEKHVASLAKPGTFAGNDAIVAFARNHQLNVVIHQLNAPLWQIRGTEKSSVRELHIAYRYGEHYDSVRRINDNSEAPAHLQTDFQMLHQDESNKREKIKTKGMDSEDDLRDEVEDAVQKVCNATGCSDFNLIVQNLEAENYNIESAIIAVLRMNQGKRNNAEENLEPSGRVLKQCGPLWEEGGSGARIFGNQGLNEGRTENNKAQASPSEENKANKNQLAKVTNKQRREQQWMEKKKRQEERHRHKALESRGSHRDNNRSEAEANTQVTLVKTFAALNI
In short: as §1

[6] = biological target: T2, UniProt Q8TE49
T2 sequence (whole entry): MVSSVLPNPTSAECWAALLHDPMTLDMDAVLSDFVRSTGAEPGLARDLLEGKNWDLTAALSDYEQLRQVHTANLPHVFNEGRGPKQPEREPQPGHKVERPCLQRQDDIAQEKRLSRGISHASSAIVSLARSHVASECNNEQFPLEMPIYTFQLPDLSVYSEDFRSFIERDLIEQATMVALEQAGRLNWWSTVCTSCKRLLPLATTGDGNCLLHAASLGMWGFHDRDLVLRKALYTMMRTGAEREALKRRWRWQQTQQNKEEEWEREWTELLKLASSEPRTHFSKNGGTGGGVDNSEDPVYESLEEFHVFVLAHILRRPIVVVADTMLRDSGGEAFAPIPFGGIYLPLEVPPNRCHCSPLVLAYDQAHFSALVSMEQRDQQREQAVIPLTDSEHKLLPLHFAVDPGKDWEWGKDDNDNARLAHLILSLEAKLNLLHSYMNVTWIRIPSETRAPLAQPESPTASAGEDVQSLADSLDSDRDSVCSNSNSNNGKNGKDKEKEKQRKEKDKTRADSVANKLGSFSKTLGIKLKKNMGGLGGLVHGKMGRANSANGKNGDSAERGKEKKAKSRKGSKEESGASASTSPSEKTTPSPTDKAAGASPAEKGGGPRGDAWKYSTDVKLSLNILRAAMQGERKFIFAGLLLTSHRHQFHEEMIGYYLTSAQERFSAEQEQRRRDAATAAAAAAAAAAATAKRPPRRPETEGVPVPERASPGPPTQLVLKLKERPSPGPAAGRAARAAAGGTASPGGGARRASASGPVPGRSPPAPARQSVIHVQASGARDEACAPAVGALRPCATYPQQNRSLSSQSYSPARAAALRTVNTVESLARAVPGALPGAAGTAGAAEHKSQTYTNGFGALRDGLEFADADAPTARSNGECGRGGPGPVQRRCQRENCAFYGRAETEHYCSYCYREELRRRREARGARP
In short: as §1

[7] = biological target: T3, UniProt Q9P2H5
T3 sequence (whole entry): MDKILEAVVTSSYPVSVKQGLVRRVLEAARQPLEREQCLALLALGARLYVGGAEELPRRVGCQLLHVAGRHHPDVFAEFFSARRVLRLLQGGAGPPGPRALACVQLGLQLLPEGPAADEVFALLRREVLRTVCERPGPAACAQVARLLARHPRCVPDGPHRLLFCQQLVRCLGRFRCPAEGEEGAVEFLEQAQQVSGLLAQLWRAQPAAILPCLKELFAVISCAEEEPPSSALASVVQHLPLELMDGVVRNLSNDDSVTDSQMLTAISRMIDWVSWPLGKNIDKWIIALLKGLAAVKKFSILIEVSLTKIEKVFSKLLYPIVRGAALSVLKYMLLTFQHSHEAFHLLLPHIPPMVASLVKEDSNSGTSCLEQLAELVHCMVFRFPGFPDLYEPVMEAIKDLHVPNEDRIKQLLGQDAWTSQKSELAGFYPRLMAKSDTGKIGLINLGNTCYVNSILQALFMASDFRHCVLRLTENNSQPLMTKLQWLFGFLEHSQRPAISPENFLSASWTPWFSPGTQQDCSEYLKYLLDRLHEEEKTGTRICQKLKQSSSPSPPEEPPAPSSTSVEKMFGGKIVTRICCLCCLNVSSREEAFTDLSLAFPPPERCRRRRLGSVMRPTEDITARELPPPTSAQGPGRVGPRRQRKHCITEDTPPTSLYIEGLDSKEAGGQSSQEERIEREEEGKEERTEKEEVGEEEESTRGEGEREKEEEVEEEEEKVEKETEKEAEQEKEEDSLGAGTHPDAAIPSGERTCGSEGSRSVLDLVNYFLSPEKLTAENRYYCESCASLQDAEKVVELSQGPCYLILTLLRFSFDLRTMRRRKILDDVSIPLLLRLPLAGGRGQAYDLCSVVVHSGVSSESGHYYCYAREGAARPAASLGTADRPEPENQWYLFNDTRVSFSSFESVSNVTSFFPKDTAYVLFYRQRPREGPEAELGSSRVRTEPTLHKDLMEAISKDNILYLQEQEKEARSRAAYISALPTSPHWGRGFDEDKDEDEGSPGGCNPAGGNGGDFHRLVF
In short: as §1

[8] = biological target: T4, UniProt Q9UGI0
T4 sequence (whole entry): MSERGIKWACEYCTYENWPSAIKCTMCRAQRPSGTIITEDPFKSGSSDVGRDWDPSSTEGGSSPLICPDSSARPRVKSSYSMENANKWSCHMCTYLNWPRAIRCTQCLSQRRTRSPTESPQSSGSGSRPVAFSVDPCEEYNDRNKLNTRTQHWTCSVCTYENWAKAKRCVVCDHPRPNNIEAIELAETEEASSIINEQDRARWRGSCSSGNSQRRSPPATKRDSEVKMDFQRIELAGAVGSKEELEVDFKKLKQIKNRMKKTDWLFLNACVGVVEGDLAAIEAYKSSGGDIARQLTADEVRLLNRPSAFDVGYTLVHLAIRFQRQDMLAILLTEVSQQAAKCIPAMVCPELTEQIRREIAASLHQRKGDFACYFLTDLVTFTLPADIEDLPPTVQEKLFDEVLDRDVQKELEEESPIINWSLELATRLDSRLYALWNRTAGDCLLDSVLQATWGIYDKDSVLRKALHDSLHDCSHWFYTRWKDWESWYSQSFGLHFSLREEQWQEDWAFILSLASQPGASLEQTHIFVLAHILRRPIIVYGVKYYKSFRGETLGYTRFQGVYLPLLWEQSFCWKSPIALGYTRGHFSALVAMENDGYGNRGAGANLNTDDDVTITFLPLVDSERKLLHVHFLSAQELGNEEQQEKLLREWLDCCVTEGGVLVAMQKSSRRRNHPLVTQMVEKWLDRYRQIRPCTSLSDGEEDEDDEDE
In short: as §1

[9] = biological target: T5, YOD1 (UniProt Q5VVQ6)
T5 sequence (whole entry): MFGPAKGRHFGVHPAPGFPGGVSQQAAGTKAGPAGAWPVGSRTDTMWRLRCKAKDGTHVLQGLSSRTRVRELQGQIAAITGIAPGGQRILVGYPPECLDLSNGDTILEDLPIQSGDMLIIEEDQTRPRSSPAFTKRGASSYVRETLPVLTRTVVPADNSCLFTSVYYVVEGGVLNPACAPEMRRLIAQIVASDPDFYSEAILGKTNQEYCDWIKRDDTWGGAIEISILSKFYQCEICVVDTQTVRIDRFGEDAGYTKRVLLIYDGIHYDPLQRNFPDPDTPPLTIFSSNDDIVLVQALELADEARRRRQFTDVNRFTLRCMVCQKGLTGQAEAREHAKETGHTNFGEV
In short: as §1

Measured: log2 ratio of Biotin-Ahx-Ub-VS probe labelling

UniProt P51784, sequence (P51784 whole entry): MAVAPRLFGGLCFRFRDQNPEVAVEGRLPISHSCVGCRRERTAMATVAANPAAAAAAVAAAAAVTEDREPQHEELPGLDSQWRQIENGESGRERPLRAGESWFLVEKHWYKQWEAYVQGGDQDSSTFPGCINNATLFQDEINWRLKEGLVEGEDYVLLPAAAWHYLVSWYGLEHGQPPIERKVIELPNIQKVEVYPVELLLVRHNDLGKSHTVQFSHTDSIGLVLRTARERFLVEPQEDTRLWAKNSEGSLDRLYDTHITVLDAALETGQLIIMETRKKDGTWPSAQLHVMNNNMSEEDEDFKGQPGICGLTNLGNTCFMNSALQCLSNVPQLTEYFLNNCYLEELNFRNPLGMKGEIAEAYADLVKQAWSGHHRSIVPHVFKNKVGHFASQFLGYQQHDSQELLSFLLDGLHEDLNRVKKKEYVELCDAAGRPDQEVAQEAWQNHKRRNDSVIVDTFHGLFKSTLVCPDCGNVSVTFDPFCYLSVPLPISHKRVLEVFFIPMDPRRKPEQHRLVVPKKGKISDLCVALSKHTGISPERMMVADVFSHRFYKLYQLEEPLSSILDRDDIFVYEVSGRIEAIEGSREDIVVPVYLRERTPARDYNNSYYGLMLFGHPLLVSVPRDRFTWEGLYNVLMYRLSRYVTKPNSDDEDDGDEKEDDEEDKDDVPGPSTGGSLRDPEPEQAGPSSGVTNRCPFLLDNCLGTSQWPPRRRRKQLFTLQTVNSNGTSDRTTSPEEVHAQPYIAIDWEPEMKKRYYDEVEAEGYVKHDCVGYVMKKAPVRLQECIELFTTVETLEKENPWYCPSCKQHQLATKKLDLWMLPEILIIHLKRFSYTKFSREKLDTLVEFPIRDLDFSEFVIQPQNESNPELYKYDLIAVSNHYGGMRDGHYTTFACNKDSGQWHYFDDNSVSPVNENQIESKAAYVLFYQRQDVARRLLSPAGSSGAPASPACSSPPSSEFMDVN
UniProt O00507, sequence (O00507 whole entry): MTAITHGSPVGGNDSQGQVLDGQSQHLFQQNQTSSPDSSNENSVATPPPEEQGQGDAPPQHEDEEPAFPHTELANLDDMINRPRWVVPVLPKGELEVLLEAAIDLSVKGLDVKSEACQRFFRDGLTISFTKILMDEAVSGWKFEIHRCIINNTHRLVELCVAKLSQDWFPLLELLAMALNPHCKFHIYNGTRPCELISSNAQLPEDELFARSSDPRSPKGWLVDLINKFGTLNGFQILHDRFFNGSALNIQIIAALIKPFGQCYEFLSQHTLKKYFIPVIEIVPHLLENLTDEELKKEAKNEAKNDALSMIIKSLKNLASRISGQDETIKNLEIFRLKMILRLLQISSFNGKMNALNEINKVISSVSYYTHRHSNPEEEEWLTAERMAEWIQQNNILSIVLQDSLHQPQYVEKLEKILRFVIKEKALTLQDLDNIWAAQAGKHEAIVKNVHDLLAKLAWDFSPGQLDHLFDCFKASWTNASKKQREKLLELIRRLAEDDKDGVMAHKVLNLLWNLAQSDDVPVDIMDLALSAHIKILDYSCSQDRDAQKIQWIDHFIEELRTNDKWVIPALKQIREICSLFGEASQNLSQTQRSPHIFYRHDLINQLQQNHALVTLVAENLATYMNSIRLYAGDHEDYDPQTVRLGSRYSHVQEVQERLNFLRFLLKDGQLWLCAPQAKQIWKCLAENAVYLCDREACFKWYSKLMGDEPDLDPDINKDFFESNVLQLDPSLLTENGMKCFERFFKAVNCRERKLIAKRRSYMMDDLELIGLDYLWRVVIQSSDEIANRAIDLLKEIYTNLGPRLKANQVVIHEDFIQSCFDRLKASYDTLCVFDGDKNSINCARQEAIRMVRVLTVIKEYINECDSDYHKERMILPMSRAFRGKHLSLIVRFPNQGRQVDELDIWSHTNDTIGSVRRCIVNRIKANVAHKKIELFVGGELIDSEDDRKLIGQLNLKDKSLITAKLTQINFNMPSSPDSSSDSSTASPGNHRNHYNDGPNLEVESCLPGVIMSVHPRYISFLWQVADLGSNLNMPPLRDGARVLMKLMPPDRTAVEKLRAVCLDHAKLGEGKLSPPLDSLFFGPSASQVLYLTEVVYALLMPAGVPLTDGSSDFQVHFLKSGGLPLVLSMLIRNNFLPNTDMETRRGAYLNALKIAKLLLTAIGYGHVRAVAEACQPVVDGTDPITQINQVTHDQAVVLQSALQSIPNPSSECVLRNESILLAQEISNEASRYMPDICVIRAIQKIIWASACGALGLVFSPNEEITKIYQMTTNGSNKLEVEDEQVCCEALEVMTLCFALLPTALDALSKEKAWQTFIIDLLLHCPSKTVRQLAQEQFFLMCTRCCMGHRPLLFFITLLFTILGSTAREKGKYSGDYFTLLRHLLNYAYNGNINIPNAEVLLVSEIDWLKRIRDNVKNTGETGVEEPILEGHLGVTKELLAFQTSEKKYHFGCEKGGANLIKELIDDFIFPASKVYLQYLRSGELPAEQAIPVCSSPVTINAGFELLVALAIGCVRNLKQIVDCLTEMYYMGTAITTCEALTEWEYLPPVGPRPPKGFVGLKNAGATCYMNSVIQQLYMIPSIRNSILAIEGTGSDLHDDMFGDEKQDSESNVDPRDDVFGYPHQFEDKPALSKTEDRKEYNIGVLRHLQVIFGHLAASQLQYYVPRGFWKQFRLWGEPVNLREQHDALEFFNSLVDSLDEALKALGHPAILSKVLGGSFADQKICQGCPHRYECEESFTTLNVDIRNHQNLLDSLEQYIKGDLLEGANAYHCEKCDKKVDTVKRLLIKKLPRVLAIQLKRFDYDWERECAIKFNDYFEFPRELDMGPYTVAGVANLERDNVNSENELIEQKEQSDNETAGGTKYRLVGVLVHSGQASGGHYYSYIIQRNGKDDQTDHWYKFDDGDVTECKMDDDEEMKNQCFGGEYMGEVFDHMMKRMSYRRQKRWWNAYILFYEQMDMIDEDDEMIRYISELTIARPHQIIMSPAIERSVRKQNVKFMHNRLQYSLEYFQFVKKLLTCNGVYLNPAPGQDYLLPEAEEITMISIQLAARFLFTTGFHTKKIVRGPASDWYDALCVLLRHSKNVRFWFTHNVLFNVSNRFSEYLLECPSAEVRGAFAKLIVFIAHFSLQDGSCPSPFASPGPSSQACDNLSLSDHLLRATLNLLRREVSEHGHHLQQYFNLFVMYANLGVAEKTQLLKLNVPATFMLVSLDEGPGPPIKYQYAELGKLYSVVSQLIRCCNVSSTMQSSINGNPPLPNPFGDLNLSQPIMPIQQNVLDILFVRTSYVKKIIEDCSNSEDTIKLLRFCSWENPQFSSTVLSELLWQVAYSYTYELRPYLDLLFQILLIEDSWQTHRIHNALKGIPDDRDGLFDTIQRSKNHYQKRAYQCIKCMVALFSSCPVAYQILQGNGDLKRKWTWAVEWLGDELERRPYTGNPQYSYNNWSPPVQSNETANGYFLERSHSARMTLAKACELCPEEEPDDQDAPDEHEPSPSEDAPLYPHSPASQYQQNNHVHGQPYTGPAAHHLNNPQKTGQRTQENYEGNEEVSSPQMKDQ
UniProt O00487, sequence (O00487 whole entry): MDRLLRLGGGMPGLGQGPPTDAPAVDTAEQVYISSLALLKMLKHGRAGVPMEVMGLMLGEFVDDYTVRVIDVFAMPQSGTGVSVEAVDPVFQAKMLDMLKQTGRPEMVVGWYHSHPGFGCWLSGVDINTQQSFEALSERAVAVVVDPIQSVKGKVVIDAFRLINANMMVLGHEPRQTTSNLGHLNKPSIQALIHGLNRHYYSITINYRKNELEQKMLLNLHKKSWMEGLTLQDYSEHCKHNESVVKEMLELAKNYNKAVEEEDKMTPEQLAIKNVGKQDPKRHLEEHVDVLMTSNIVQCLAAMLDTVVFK

Cc1cc(NC(=O)CCl)n(-c2ccccc2)n1
inactive: [1] 0.0409 | [2] -0.0689 | [3] 0.159 | [4] -0.0134 | [5] 0.000838 | [6] -0.548 | [7] -0.36 | [8] -0.672 | [9] 0.179
